# CYP2C9 act = CYP2C9 (human) activation; recombinant CYP2C9, luciferin-H conversion, luminescence; active compounds read high; factor 1 = untreated enzyme, 0 = blocked; activation factor at 5 µM; 96,000 tested, 1.4% active;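 active = activation factor of 2 or more for CYP2C9 at a 5 µM dose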;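 note: 0 = sulfaphenazole-blocked wells and 1 = vehicle-only wells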
# PostGolgi ctrl = inhibits growth of the yeast control strain. 98,000 tested, 5% active. inhibition, % at 10 µM. AID 738. efflux-deficient yeast background strain, growth absorbance A615, 16 h
# CYP2C9 inhib = inhibitors of human CYP2C9; P11712; CYP2C9 Supersomes, luciferin-H conversion, luminescence; inhibition, % at 5 µM; 96,000 tested, 20% active; AID 777;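 active = blocking of liver enzyme CYP2C9 beyond about 50% at 5 µM, limit read from the data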
# CYP2C19 inhib = blocks human cytochrome P450 2C19; CYP2C19 Supersomes, luciferin-H EGE luminescence, 30 min; AID 778; 96,000 tested, 21% active; P33261; inhibition, % at 5 µM;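 active = CYP2C19 inhibition above a set limit at 5 µM in the primary screen, cut at about 50% in these data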;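 note: plate controls were negative control wells for no effect and 2.5 mM tranylcypromine positive control for full effect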
# Target sequence (P33261 whole entry, looked up): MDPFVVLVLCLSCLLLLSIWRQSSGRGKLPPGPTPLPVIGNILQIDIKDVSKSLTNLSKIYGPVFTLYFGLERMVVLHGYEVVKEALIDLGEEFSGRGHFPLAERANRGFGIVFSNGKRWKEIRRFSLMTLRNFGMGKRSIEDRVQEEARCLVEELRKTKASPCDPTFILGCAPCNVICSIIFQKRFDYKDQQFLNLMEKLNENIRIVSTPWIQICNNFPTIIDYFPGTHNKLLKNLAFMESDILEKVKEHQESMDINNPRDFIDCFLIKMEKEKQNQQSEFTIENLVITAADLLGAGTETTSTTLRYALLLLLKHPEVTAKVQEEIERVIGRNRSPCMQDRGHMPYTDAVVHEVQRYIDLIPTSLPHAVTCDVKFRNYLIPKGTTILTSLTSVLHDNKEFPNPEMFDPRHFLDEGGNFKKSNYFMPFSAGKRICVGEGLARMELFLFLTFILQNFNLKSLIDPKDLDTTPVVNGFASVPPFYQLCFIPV
# PostGolgi yeast = growth inhibition of a yeast mutant, post-Golgi transport screen. post-Golgi transport phenotypic cell assay. inhibition, % at 10 µM. 98,000 tested, 0.9% active. AID 739;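 note: yeast cells grown in 1536-well plates; yeast grown about 18 h at 30C before absorbance read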
# CYP2C19 act = activators of human cytochrome P450 2C19; 96,000 tested, under 10 active; AID 1025; recombinant CYP2C19, luciferin-H EGE luminescence; active compounds read high; 0 = fully inhibited enzyme, 1 = untreated enzyme; P33261; activation factor at 5 µM;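 active = activation factor of at least 2 at 5 µM in the primary screen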;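 note: 0 = wells with 2.5 mM tranylcypromine and 1 = vehicle-only wells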
# Numbers without * were called inactive; · = no result shown. In the library only some 32% were active in any assay of this set; here they are far more common. Cut-off read from the data, not from the text of the source, unless noted: active = inhibition above about 30%; inactive = the rest.
SMILES,CYP2C9 act,PostGolgi ctrl,CYP2C9 inhib,CYP2C19 inhib,PostGolgi yeast,CYP2C19 act
O=C(CSc1ncc(C(F)(F)F)cc1Cl)N1CCN(S(=O)(=O)c2ccccc2)CC1,1,15,0,81*,-4,0.2
Cc1ccc(-c2c(C)n([O-])c3c([n+]2=O)CCCC3)o1,0.9,7,14,19,7,0.8
O=C(CN1C(=O)CSc2ccccc21)NCCC1=CCCCC1,1,10,-4,23,7,0.8
Cn1nc(-c2ccccc2)c(C#N)c1Sc1cccc(Cl)c1,0.7,12,28,31,-7,0.7
Cc1ccc(Nc2nc(C3CC3)cs2)cc1,0.7,9,26,20,2,0.8
Cc1sc2ncnc(Sc3nnnn3-c3ccccc3)c2c1C,0.8,29,23,56*,12,0.4
Cn1c(NC(=O)c2ccccc2NC(=O)C(C)(C)C)nc2ccccc21,0.9,12,8,-14,3,1.1
Cn1c(C(=O)N2CCCC(C(=O)N3CCN(C(=O)c4ccco4)CC3)C2)cc2sccc21 (configuration not stated),0.8,7,25,10,-3,0.9
O=C(CCCOc1ccc(Cl)cc1Cl)Nc1ccncc1,0,61*,100*,99*,25,0
Cc1nn(Cc2ccc(Cl)cc2Cl)c(C)c1NC(=O)NC12CC3CC(CC(C3)C1)C2,0.8,16,18,1,17,1
Cc1cccc(NC(=O)c2ccc(-n3ccnc3)nc2)c1,0,2,98*,100*,20,0
CCc1ccc(OC)c(S(=O)(=O)NCCOc2ccccc2)c1,0.8,15,15,75*,0,0.2
O=C(O)C1CC(=O)N(c2ccc(OCc3c(F)cccc3Cl)cc2)C1 (configuration not stated),0.9,15,7,-2,6,1
CCN(CC)C(=O)CSc1nnc2sc3ccccc3n12,1.8,·,-84,77*,·,0.2
CCn1c(=O)c2cc(S(=O)(=O)NCCOc3ccccc3)ccc2n(CC)c1=O,0.7,-4,35,-6,-2,1.1
COc1ccccc1Oc1ccc2c(c1)C(=O)N(c1ccc(Br)c3cccnc13)C2=O,1.2,4,-20,-5,-10,1
CCCCN=c1sc(C(=O)OC)cc(=O)n1CCCC,0.9,5,7,18,1,0.8
O=C(CSc1ncn[nH]1)N1CCN(S(=O)(=O)c2ccc(Cl)cc2)CC1,0.5,0,45,45,-1,0.5
CN(C)CCCNc1ncnc2c1cnn2-c1ccccc1,0.8,-6,22,-16,-4,1.2
CCN(CC)C(=O)c1csc(Nc2ccc(C)cc2)n1,0.4,14,61*,81*,-3,0.2
COc1ccc(Cn2nnnc2CN2CCc3ccccc3C2)cc1,0.4,6,64*,88*,0,0.1
COC(=O)C1C2C=CC(C3CC23)C1C(=O)OCC(=O)c1ccccc1 (configuration not stated),0.4,14,57*,95*,-8,0
COc1ccc(S(=O)(=O)N(C)CC(=O)NCCC2=CCCCC2)cc1C,1.3,18,-26,88*,1,0.1
Cc1ccsc1C(=O)N1CC(=O)Nc2ccccc21,1.1,0,-7,23,-4,0.8
Cc1cc(C)cc(N2CCCn3c2nc2c3c(=O)n(CCN3CCOCC3)c(=O)n2C)c1,1,-4,-2,-12,-5,1.1
SMILES,CYP2C9 act,PostGolgi ctrl,CYP2C9 inhib,CYP2C19 inhib,PostGolgi yeast,CYP2C19 act
COc1cc(NC(=O)C2COc3ccccc3O2)c(OC)cc1Cl (configuration not stated),0.2,17,84*,86*,1,0.1
Cn1c(SCc2nn[nH]n2)nc2c1c(=O)n(Cc1ccccc1Cl)c(=O)n2C,0.5,-1,55*,-4,-3,1
COc1ccc(S(=O)(=O)n2c(CCN3CCOCC3)nc3ccccc32)cc1,1.7,0,-67,13,11,0.9
O=C(CSc1nnc(-c2cccs2)n1-c1ccccc1)NCc1ccc2c(c1)OCO2,0.1,26,92*,68*,4,0.3
CCN1CCN(C(=O)c2ccc(COc3ccc(Cl)cc3)o2)CC1,1,-7,1,-3,6,1
Cc1cc(C)n2nc(C(=O)OCCOc3ccc(F)cc3)nc2n1,1.3,2,-25,15,-3,0.8
Cc1cc(C)nc(NC2=NCC(=O)N2c2ccccc2)n1,1,2,0,2,0,1
O=C(Nc1ccccc1)Nc1cc(Cl)cc(Cl)c1,0.8,56*,16,13,9,0.9
Cc1ccccc1C(=O)Nc1ccccc1C(=O)NCc1ccccc1,0.9,13,11,0,0,1
COC(=O)Oc1ccc(/C=N/NC(=O)CN(c2ccccc2Cl)S(C)(=O)=O)cc1OC,0.4,-5,63*,34,-5,0.7
O=C(OCCN=C1NS(=O)(=O)c2ccccc21)c1ccccc1,0.1,0,85*,44,1,0.6
O=S(=O)(c1cccs1)N1CN(Cc2cccs2)c2nc3ccccc3nc21,0.2,20,79*,93*,0,0.1
COC(=O)CNC(=O)c1c(-c2ccccc2Cl)noc1C,1,16,-5,11,-7,0.9
COc1cccc(NC(=O)CN(c2cccc(F)c2)S(C)(=O)=O)c1,0.7,22,30,26,-7,0.7
CCCNS(=O)(=O)c1ccc(OCC(=O)NCc2ccco2)cc1,0.7,23,33,4,-5,1
CCNC(=S)NNC(=O)c1ccc(OC(F)F)cc1,0.9,2,8,27,-1,0.7
CC1C(O)=C(c2nc3ccccc3[nH]2)C(=N)N1c1ccccc1 (configuration not stated),1,14,2,9,-6,0.9
COC(=O)c1ccc(CN(C(C)=O)c2ccccc2)o1,1,0,2,69*,-6,0.3
O=C1c2ccccc2C(Nc2ccc(F)c(Cl)c2)N1Cc1ccco1 (configuration not stated),0.6,26,40,66*,0,0.3
Cc1ccc(Nc2nc(C(=O)NCCCN3CCOCC3)cs2)cc1,0.7,13,26,28,11,0.7
